According to PubChem BioAssay (Tox21):
Records with an inconclusive call do not appear. Entries that show only a call come without a potency. Active and inactive are the calls of the source. Calls follow the shape of the dose curve; as a rule, active = well fitted inhibition curve with a large enough effect in the repeat runs; inconclusive = weak or mixed curves; inactive = flat fitted curve, though single readings scatter.

target: Voltage-gated inwardly rectifying potassium channel KCNH2 (Homo sapiens) (UniProt Q12809); assay: Human Ether-a-go-go-Related Gene (hERG) channel small molecule antagonists: fluorescence cell-based qHTS assay (AID 1671200); conditions: hERG-U2OS cells, FluxOR thallium flux fluorescence; series mostly up to 76.8 µM; also: nearly all actives have a fitted effect of over 50% in size
Sequence (Q12809 whole entry, looked up): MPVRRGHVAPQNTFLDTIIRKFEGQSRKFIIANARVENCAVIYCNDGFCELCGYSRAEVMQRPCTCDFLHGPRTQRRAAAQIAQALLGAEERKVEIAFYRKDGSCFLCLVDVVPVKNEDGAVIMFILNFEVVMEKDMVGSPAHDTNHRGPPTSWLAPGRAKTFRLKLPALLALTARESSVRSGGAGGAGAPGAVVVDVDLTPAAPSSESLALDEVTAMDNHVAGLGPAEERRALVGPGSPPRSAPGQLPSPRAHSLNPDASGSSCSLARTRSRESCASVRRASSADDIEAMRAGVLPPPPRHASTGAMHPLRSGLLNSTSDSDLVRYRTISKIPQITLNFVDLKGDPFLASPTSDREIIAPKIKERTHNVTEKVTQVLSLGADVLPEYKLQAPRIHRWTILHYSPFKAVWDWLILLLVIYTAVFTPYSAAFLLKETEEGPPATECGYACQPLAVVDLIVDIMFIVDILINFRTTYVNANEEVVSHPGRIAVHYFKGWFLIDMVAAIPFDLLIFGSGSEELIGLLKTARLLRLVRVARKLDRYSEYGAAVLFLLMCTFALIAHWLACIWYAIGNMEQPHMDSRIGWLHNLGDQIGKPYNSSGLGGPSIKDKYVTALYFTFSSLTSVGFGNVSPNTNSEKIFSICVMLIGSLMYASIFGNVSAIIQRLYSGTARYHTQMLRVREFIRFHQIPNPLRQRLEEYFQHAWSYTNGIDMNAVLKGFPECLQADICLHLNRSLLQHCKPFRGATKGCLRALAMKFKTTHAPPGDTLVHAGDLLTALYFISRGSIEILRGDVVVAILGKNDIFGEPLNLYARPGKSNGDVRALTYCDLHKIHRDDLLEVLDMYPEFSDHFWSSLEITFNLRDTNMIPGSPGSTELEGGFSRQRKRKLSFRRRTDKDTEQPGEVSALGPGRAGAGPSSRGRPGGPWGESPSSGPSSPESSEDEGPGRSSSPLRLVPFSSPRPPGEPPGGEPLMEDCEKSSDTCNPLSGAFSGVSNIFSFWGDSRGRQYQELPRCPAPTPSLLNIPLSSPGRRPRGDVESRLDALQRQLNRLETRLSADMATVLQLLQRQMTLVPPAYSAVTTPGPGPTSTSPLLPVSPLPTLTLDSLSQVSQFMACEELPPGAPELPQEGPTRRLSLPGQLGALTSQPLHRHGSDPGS
Text: National Center for Advancing Translational Sciences [NCATS]
U.S. Environmental Protection Agency [EPA]
National Institutes of Environmental Health Sciences [NIEHS]
National Toxicology Program [NTP]
U.S. Food and Drug Administration [FDA]
Mutations in the hERG channel cause Long QT (LQT) syndrome. LQT syndrome is a cardiac disorder which can cause ventricle arrhythmia and sudden death. Additionally, compounds which block the hERG channel can cause acquired LQT syndrome. Several FDA approved drugs have been removed from the market due to their hERG blocking activity. A cell-based hERG channel inhibition assay can be used to screen chemical compounds that inhibit hERG channel. This assay measures hERG channel activity using thallium ions as surrogate ions to measure potassium into the cells.
Tox21 Assay Protocol Summary:
hERG-U2OS cells were resuspended in culture medium and dispensed into 1536-well, black wall/clear-bottom plates at 1000cells/well/3uL using a Multidrop Combi dispenser (Thermo Fisher, Waltham, MA). After plates were incubated at 37 C overnight, 3 uL of Loading Buffer provided by FluxOR II Potassium Ion Channel Assay kit (Thermo, Carlsbad, CA) was added to each well. The assay plates were then incubated at room temperature in the dark for 1h. […] After the assay plates were incubated at room temperature for 10 min, 1 uL of Stimulus Buffer provided by FluxOR II Potassium Ion Channel Assay kit was added into each well and fluorescence intensity (480nm excitation/540nm emission) was continuously measured for 2 min at 1 second intervals using a Functional Drug Screening System (FDSS) 7000EX kinetic plate reader (Hamamatsu, Japan).

Structure (SMILES) | Potency
Nc1ccc(Br)cc1 | inactive
Clc1cccc(Cl)c1Cl | inactive
Cc1cc(-c2cc(C)c(N)c(C)c2)cc(C)c1N | inactive
[O-][Cl+2]([O-])O | inactive
Oc1ccccc1Cl | inactive
CNC(=O)Oc1ccccc1OC(C)C | inactive
O=c1[nH]c(=O)[nH]c(=O)[nH]1 | inactive
CC(C)(C)OOC(C)(C)C | inactive
O=C1CCCN1 | inactive
CCCCCCCCCl | inactive
CCC12COCN1COC2 | inactive
COP(N)(=O)SC (stereo not given) | inactive
CC(=O)C=C(C)C | inactive
CCOP(=S)(OCC)Oc1cnc2ccccc2n1 | inactive
CCCN(CCC)N=O | inactive
O=c1ccc(=O)[nH][nH]1 | inactive
CC(C)N1C(=O)c2ccccc2NS1(=O)=O | inactive
Cc1ccc(N)cc1Cl | inactive
COCCl | inactive
COC(=O)NS(=O)(=O)c1ccc(N)cc1 | inactive

Structure (SMILES) | Potency
CCCCN(CCCC)SN(C)C(=O)Oc1cccc2c1OC(C)(C)C2 | inactive
Cc1ccccc1O | inactive
OCCN(CCO)CCO | inactive
CCCCOC(=O)c1ccccc1C(=O)OCCCC | inactive
Clc1ccc(Cl)cc1 | inactive
c1cc2c3c(cccc3c1)CC2 | inactive
COC(=O)NC(=S)Nc1ccccc1NC(=S)NC(=O)OC | inactive
CCc1cccc(C)c1N(C(=O)CCl)C(C)COC (stereo not given) | inactive
C=CCO | inactive
C1CN2CCN1CC2 | inactive
CCCC1COC(Cn2cncn2)(c2ccc(Cl)cc2Cl)O1 (stereo not given) | inactive
C#CCN(C)[C@H](C)Cc1ccccc1 | inactive
C=C(C)CCl | inactive
Cc1cc(Cl)ccc1O | inactive
CC(Oc1ccc(Cl)cc1Cl)C(=O)O (stereo not given) | inactive
CC1OC(C)OC(C)O1 (stereo not given) | inactive
CC(C)(C)OOC(=O)c1ccccc1 | inactive
CN(C)[C@@H]1C(=O)C(C(N)=O)=C(O)[C@@]2(O)C(=O)C3=C(O)c4c(O)cccc4[C@@](C)(O)[C@H]3C[C@@H]12 | inactive
Cc1ccc(N)cc1N | inactive
Clc1ccccc1Cl | inactive
